Experimental data reported in PubChem BioAssay (NCATS).
Records with an inconclusive call do not appear. The source made the active and inactive calls. Unless noted, calls come from the whole dose curve; as a rule, active = well fitted curve in the direction sought with a large enough effect; inconclusive = small, poorly fitted or top-dose-only effect, or another doubt; inactive = no such curve, though single readings can be large; an effect the other way counts as inactive or inconclusive.

Tests used:
[1] = qHTS assay for measurement of the activity of small molecule inhibitors on Zika virus induced Caspase-3 activity in human iPSC derived neural progenitor cells (hNPCs) (AID 1224857); note: nearly all actives have a fitted effect of over 65% in size
Procedure, shortened: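 Zika virus (2 FFU/cell) infection of human iPSC-derived NPCs, 6 h, following 1 h compound preincubation. Read-out: Caspase-Glo 3/7 luminescence.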

[2] = qHTS assay for measurement of the activity of small molecule inhibitors on Zika virus induced Caspase-3 activity in human astrocytoma cells (AID 1224859)
Procedure, shortened: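 Caspase activation in ZIKV-infected SNB-19 cells (2 FFU/cell, 6 h) measured by Caspase-Glo 3/7 luminescence after 30 min RT; compound pre-incubated 1 h; normalised to uninfected and infected controls.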

[3] = qHTS assay to identify small molecule inhibitors of chordoma cells - UCH-1 (AID 1259355); note: nearly all actives have a fitted effect of over 55% in size; note: potency is the fitted concentration of half-maximal effect
Procedure, shortened: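 Luminescent ATP read-out (CellTiter-Glo, 30min at room temperature) measured viability of UCH-1 cells exposed for 48hr to test drugs at 15 concentrations, co-dosed with a five-agent combination of auranofin, camptothecin, doxorubicin, rubitecan and topotecan.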

[4] = qHTS assay to identify small molecule inhibitors of chordoma cells - UCH-2 (AID 1259356); note: potency is the fitted concentration of half-maximal effect
[5] = P-glycoprotein substrates identified in KB-8-5-11 adenocarcinoma cell line, qHTS therapeutic library screen (AID 1346987); note: nearly all actives have a fitted effect of over 65% in size; note: potency is the fitted concentration of half-maximal effect
Procedure, shortened: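 KB-8-5-11, a colchicine-selected P-gp-overexpressing KB-3-1 subline, was grown without colchicine for the assay. Cells were seeded at 500 cells/well, dosed in concentration-response and incubated 72 h at 37 degree C, 5% CO2. Viability was read by CellTiter-Glo luminescence.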

[6] = Natriuretic polypeptide receptor (hNpr1) antagonism - Pilot counterscreen GloSensor control cell line (AID 1347045; calls by dose curve; note: potency is the fitted concentration of half-maximal effect)
Procedure, shortened: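 HEK293 cGMP GloSensor cells preloaded 2 h with 2% GloSensor reagent, then compound 30 min before baseline luminescence read. Stimulated with 50 uM sodium nitroprusside, 20 min at room temperature, then read again; counterscreen for Npr1 antagonism.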

[7] = target: Atrial natriuretic peptide receptor 1 (Homo sapiens) (UniProt P16066); assay: Natriuretic polypeptide receptor (hNpr1) antagonism - Pilot screen (AID 1347049; calls by dose curve;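 note: agonist-evoked cGMP luminescence read 20 min after hNppA addition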)
Procedure, shortened: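 HEK293 cells co-expressing hNpr1 and the GloSensor pGS-40F cGMP luciferase sensor were preloaded with 2% GloSensor reagent for 2 h. Compounds were added for 30 min at room temperature, then cells were stimulated with 0.1 nM hNppA for 20 min before luminescence readout.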

[8] = target: Atrial natriuretic peptide receptor 2 (Homo sapiens) (UniProt P20594); assay: Natriuretic polypeptide receptor (hNpr2) antagonism - Pilot subtype selectivity assay (AID 1347050; calls by dose curve)
Procedure, shortened: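 cGMP-sensor HEK293/hNpr2 cells; 2% GloSensor reagent 2 h RT; compounds 30 min; baseline luminescence read; 1 nM hNppC agonist 20 min RT; final luminescence read by CCD camera. Antagonism = reduced post-agonist signal.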

[9] = NS1 protein of Zika virus - qHTS assay to identify small molecule inhibitors in human HEK 293 cells (AID 1347053); note: nearly all actives have a fitted effect of over 55% in size
Procedure, shortened: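 Inhibition of NS1 expression was scored in HEK 293 cells given compound 1 h ahead of MR766 virus (MOI = 0.5). Following 24 h at 37 C, two anti-NS1 antibodies generated a TR-FRET signal, scaled between uninfected and infected controls.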

[10] = qHTS profiling of the MIPE4 collection as inhibitors of Plasmodium falciparum (3D7) proliferation (AID 743344; call rule not given here); conditions: P. falciparum 3D7 in erythrocytes, SYBR Green DNA fluorescence, 72 h; at 28.5 µM (top of the series)
Procedure, shortened: (§1)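 Erythrocytes infected with P. falciparum (0.3% parasitemia, 2.5% hematocrit) incubated with compounds 72 h at 37 C, 5% CO2. Lysis with saponin/Triton buffer containing SYBR Green I, overnight at room temperature in the dark; DNA fluorescence (485/535 nm) normalised to 0.29 uM artemisinin and DMSO.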

[11] = qHTS profiling of the MIPE4 collection as inhibitors of Plasmodium falciparum (DD2) proliferation (AID 743345; call rule not given here); conditions: P. falciparum Dd2 in erythrocytes, SYBR Green DNA, 72 h; at 28.5 µM (top of the series)
Procedure, shortened: as §1

[12] = qHTS profiling of the MIPE4 collection as inhibitors of Plasmodium falciparum (DD2) proliferation (Rep 2) (AID 743346; call rule not given here); conditions: P. falciparum Dd2 in erythrocytes, SYBR Green DNA, 72 h; at 28.5 µM (top of the series)
Procedure, shortened: as §1

[13] = qHTS profiling of the MIPE4 collection as inhibitors of Plasmodium falciparum (HB3) proliferation (AID 743347; call rule not given here); conditions: P. falciparum HB3 in erythrocytes, SYBR Green DNA, 72 h; at 28.5 µM (top of the series)
Procedure, shortened: as §1

[14] = qHTS profiling for inhibitors of Plasmodium falciparum (3D7) proliferation (AID 743322);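 note: infected erythrocytes exposed to compound for 72 h before lysis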; conditions: P. falciparum 3D7 proliferation; at 28.7 µM (top of the series) unless noted
Procedure, shortened: as §1

[15] = qHTS profiling for inhibitors of Plasmodium falciparum (DD2) proliferation (AID 743323; call rule not given here); conditions: lower = more inhibition; at 28.7 µM (top of the series) unless noted
Procedure, shortened: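 Parasite DNA quantified by SYBR Green fluorescence (ex 485, em 535 nm) after saponin/Triton lysis and overnight dark incubation. Cultures: 0.3% parasitemia, 2.5% hematocrit, 72 h, 37 C; data scaled between DMSO and 0.29 uM artemisinin.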

[16] = qHTS profiling for inhibitors of Plasmodium falciparum (HB3) proliferation (AID 743324); conditions: Plasmodium falciparum HB3 blood-stage proliferation; at 28.7 µM (top of the series)
Procedure, shortened: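 P. falciparum HB3 grown in erythrocytes (0.3% parasitemia, 2.5% hematocrit final) with compound for 72 h at 37 C, 5% CO2. Parasite DNA detected by SYBR Green after saponin/triton lysis overnight; normalized to 0.29 uM artemisinin and DMSO.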

Sequence of Atrial natriuretic peptide receptor 1 (Homo sapiens) (P16066 whole entry, looked up): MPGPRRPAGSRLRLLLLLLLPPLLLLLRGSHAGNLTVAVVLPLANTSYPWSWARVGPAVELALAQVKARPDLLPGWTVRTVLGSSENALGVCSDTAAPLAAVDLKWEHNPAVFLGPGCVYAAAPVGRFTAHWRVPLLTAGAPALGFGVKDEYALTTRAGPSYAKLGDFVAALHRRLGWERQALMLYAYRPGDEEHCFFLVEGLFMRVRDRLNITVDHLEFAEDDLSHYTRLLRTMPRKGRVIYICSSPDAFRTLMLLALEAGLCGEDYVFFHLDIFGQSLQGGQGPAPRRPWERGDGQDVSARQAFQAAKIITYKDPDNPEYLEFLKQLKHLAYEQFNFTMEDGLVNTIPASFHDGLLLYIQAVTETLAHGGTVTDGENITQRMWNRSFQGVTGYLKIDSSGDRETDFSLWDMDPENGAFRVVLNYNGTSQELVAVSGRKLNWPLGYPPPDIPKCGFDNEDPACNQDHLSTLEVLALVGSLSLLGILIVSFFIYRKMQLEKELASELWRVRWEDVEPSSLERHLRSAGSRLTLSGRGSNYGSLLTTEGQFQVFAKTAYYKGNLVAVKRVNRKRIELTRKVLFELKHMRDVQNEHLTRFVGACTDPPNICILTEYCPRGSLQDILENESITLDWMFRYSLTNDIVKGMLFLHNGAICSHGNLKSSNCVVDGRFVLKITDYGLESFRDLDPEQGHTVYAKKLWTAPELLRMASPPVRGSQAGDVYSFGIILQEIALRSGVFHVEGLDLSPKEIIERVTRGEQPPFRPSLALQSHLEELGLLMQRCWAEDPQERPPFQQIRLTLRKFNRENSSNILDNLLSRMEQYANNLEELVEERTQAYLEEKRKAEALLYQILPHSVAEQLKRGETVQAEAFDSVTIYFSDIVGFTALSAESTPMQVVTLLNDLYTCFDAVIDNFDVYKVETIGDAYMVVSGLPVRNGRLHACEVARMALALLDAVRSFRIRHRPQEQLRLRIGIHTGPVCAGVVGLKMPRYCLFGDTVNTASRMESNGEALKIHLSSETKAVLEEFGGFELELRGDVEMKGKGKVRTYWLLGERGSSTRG
Sequence of Atrial natriuretic peptide receptor 2 (Homo sapiens) (P20594 whole entry, looked up): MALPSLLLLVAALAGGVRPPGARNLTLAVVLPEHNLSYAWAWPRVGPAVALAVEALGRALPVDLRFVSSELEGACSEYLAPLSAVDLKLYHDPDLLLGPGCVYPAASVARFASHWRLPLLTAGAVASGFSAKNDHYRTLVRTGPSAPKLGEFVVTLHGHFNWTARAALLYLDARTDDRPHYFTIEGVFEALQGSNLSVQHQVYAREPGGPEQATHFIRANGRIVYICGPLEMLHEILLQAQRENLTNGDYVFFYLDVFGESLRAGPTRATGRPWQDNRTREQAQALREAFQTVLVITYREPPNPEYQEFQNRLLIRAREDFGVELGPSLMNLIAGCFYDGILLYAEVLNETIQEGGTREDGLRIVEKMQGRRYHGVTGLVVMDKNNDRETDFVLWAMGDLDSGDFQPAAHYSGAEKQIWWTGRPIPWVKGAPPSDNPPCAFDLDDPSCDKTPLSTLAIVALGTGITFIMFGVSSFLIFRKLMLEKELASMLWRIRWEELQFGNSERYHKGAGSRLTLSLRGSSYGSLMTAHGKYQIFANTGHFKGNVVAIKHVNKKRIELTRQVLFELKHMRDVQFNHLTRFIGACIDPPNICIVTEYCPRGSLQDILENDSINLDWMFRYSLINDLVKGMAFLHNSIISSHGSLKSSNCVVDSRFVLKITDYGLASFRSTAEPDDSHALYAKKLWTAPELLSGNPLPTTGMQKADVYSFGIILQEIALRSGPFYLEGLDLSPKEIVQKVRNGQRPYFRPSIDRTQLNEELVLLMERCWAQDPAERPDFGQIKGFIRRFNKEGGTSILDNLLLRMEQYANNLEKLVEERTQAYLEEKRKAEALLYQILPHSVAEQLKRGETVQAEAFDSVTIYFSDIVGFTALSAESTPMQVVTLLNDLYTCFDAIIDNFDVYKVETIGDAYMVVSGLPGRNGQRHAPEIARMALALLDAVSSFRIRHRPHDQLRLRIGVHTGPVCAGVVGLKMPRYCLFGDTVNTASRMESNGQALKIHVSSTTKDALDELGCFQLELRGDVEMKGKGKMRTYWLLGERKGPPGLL

O=c1[nH]c(=O)n([C@H]2C[C@H](O)[C@@H](CO)O2)cc1Br
inactive: outcome [1] | outcome [2] | Potency [3] | Potency [4] | Potency [5] | Potency [6] | Potency [7] | Potency [8] | outcome [9]

CCN(CC)CCNC(=O)c1ccc(NC(C)=O)cc1
inactive: outcome [1] | outcome [2] | Potency [3] | Potency [4] | Potency [5] | Potency [6] | Potency [7] | Potency [8] | outcome [9]

CCNC(=O)N1CCN(CCCC(c2ccc(F)cc2)c2ccc(F)cc2)CC1
inactive: outcome [1] | outcome [2] | Potency [3] | Potency [4] | outcome [9]
active: Potency [5] 16.4 µM | Potency [6] 11.7 µM

c1cc(CN2CCCCC2)cc(OCCCNc2nc3ccccc3s2)c1
active: Potency [5] 14.6 µM
inactive: outcome [1] | outcome [2] | Potency [3] | Potency [4] | Potency [7] | outcome [9]

O=C(O)CCCCCCCC(=O)O
inactive: outcome [1] | outcome [2] | Potency [3] | Potency [4] | Potency [5] | Potency [6] | Potency [7] | Potency [8] | outcome [9]

Cc1ccc(Cl)c(Nc2ccccc2C(=O)O)c1Cl
inactive: outcome [1] | outcome [2] | Potency [3] | Potency [4] | Potency [5] | Potency [6] | Potency [7] | Potency [8] | outcome [9]

Cc1nnc(SCC2=C(C(=O)O)N3C(=O)[C@@H](NC(=O)Cn4cnnn4)[C@H]3SC2)s1
inactive: outcome [1] | outcome [2] | Potency [3] | Potency [4] | Potency [5] | Potency [6] | Potency [7] | outcome [9]

Cc1scc2c1N(C(=O)CN1CCN(C)CC1)c1ccccc1NC2=O
inactive: outcome [1] | outcome [2] | Potency [3] | Potency [4] | Potency [5] | Potency [6] | Potency [7] | outcome [9]

c1ccc2c(c1)CCCC2C1=NCCN1 (stereo not drawn)
inactive: outcome [1] | outcome [2] | Potency [3] | Potency [4] | Potency [5] | Potency [6] | Potency [7] | Potency [8] | outcome [9]

COc1ccc(CN(CCN(C)C)c2ccccn2)cc1
inactive: outcome [1] | outcome [2] | Potency [3] | Potency [4] | Potency [5] | Potency [6] | outcome [9]

CCN(CC)CCCN(c1ccccc1)C1Cc2ccccc2C1
inactive: outcome [1] | outcome [2] | Potency [6] | Potency [7] | outcome [9]
active: Potency [3] 31.6 µM | Potency [4] 23.1 µM | Potency [5] 10.3 µM

Cc1ccc(S(=O)(=O)NC(=O)NN2CCCCCC2)cc1
inactive: outcome [1] | outcome [2] | Potency [3] | Potency [4] | Potency [5] | Potency [6] | Potency [7] | outcome [9]

CN(C)C(=O)Oc1cccc([N+](C)(C)C)c1
inactive: outcome [1] | outcome [2] | Potency [3] | Potency [4] | Potency [5] | Potency [7] | outcome [9]

Brc1c(NC2=NCCN2)ccc2nccnc12
inactive: outcome [1] | outcome [2] | Potency [3] | Potency [4] | Potency [5] | Potency [6] | Potency [7] | outcome [9]

CN=C(NC#N)NCCSCc1nc[nH]c1C
inactive: outcome [1] | outcome [2] | Potency [3] | Potency [4] | Potency [5] | Potency [6] | Potency [7] | outcome [9]

O=C1NCN(c2ccccc2)C12CCN(CCCC(c1ccc(F)cc1)c1ccc(F)cc1)CC2
11.8%: parasite growth, % of control (lower = inhibition) [12]
5.05%: parasite growth, % of DMSO control [10]
active: Potency [3] 31.6 µM | Potency [4] 25.9 µM | Potency [5] 14.6 µM
9.4%: parasite growth remaining, % of DMSO control (lower = more inhibition) [11]
4.02%: growth, % of control [13]
inactive: outcome [1] | outcome [2] | Potency [7] | Potency [8] | outcome [9]

CCN1CCc2nc(N)oc2CC1
inactive: outcome [1] | outcome [2] | Potency [3] | Potency [4] | Potency [5] | Potency [6] | Potency [7] | outcome [9]

CCCCNc1ccc(C(=O)OCCN(C)C)cc1
inactive: outcome [1] | outcome [2] | Potency [3] | Potency [4] | Potency [5] | Potency [6] | Potency [7] | outcome [9]

CCCCCN(CCCCC)C(=O)C(CCC(=O)O)NC(=O)c1ccc(Cl)c(Cl)c1 (stereo not drawn)
inactive: outcome [1] | outcome [2] | Potency [3] | Potency [4] | Potency [5] | Potency [6] | Potency [7] | Potency [8] | outcome [9]

CC(C)(Oc1ccc(CCNC(=O)c2ccc(Cl)cc2)cc1)C(=O)O
inactive: outcome [1] | outcome [2] | Potency [3] | Potency [4] | Potency [5] | Potency [6] | Potency [7] | Potency [8] | outcome [9]

CCCNC(C)C(=O)Nc1ccccc1C (stereo not drawn)
inactive: outcome [1] | outcome [2] | Potency [3] | Potency [4] | Potency [5] | Potency [6] | Potency [7] | outcome [9]

CC(C)(C)c1ccc(C(=O)CCCN2CCC(OC(c3ccccc3)c3ccccc3)CC2)cc1
inactive: outcome [1] | outcome [2] | Potency [4] | Potency [7] | Potency [8] | outcome [9]
active: Potency [3] 15.8 µM | Potency [5] 20.6 µM

CCOC(=O)c1cnc2c(cnn2CC)c1NN=C(C)C
inactive: outcome [1] | outcome [2] | Potency [3] | Potency [4] | Potency [6] | Potency [7] | outcome [9]

CN1C[C@H](C(=O)N[C@]2(C)O[C@@]3(O)[C@@H]4CCCN4C(=O)[C@H](Cc4ccccc4)N3C2=O)C[C@@H]2c3cccc4[nH]cc(c34)C[C@H]21
5.44%: parasite growth, % of DMSO control [10]
11.7%: parasite growth, % of control (lower = inhibition) [12]
5.6%: growth, % of control [13]
-0.39%: remaining parasite growth % (stronger effect = lower value) [14]
inactive: outcome [1] | outcome [2] | Potency [4] | Potency [5] | Potency [6] | Potency [7] | Potency [8] | outcome [9]
7.94%: parasite growth remaining, % of DMSO control (lower = more inhibition) [11]
0.0095%: activity, percent of control [15]
-1.27%: remaining proliferation (% of control), lower = more inhibition [16]

COCCOC(=O)C1=C(C)NC(C)=C(C(=O)OC(C)C)C1c1cccc([N+](=O)[O-])c1 (stereo not drawn)
inactive: outcome [1] | outcome [2] | Potency [3] | Potency [4] | Potency [6] | Potency [7] | Potency [8] | outcome [9]
